In PubChem BioAssay (EPA / NIEHS):
Activity calls are given as the source filed them. The calls were made as follows: active = hit-call score of the fitted dose curve at least 0.9, where 1 is the maximum; inactive = score below 0.9.

Experiments:
[1] = ATG_NFI_CIS: Attagene CIS-FACTORIAL HepG2 Assay for human Nuclear Factor I (NFI) (AID 2282989); settings: HepG2 cis-regulatory reporter, NFI response element transcription; actives raise or lower the signal
In short: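 Multiplexed cis-reporter system in human HepG2 cells reports native TF activity as reporter mRNA induction 24 h post-dose. Fragments labelled with 6-FAM, HpaI-digested and resolved by capillary electrophoresis; activity fitted both directions versus DMSO.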

[2] = biological target: Myc proto-oncogene protein (Homo sapiens) (UniProt P01106); assay: ATG_Myc_CIS: Attagene CIS-FACTORIAL HepG2 Assay for human Myelocytomatosis (Myc) Proto-Oncogene Transcription Factor (AID 2282990); settings: HepG2, Attagene cis-reporter transcription factor activity; actives raise or lower the signal
Chain of Myc proto-oncogene protein (Homo sapiens) (P01106 whole entry, looked up, the tested form may be a part): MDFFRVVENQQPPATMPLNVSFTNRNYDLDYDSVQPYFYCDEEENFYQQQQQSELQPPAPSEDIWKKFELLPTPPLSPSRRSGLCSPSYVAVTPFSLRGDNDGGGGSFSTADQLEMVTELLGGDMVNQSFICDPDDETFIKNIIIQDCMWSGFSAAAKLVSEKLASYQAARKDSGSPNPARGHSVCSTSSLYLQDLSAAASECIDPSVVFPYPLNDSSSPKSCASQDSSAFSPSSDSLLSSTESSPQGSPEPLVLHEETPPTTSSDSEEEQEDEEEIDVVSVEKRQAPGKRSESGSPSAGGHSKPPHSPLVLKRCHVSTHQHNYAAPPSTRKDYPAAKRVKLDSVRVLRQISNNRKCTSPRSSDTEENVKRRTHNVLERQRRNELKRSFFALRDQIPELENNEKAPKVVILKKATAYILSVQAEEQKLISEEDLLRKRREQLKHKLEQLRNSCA
In short: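 Fluorescence intensity of reporter-specific cDNA fragments, separated by capillary electrophoresis, gives the signal. Transfected HepG2 cells carrying cis-promoter reporter constructs are incubated with compound for 24 h; DMSO serves as baseline.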

[3] = ATG_NRF2_ARE_CIS: Attagene CIS-FACTORIAL HepG2 Assay for human Nuclear Factor Erythroid 2 Related Factor 2 (NFR2) response to Antioxidant Response Elements (ARE) (AID 2282992); settings: HepG2 Attagene ARE/NRF2 reporter, transcription factor activity; actives raise or lower the signal
In short: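 Endogenous transcription factor activity read out as reporter transcript levels (RT-PCR plus capillary electrophoresis, fluorescence) in transiently transfected HepG2 cells. Measured at 24 h after dosing; gain or loss of signal fitted versus DMSO.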

[4] = ATG_Oct_MLP_CIS: Attagene CIS-FACTORIAL HepG2 Assay for human Octamer-Binding Transcription Factor (Oct) (AID 2282993); settings: HepG2 Attagene cis-factorial Oct reporter, mRNA; actives raise or lower the signal
In short: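 After 24 h compound exposure, transfected HepG2 cells were lysed for total RNA; reporter-specific cDNA was PCR-amplified, fluorescently labelled and sized by capillary electrophoresis. Bidirectional curve fitting used DMSO as baseline.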

[5] = biological target: Cellular tumor antigen p53 (Homo sapiens) (UniProt P04637); assay: ATG_p53_CIS: Attagene CIS-FACTORIAL HepG2 Assay for human p53 Transcription Factor (AID 2282994); settings: HepG2 p53 cis-element reporter, Attagene mRNA; actives raise or lower the signal
Chain of Cellular tumor antigen p53 (Homo sapiens) (P04637 whole entry, looked up): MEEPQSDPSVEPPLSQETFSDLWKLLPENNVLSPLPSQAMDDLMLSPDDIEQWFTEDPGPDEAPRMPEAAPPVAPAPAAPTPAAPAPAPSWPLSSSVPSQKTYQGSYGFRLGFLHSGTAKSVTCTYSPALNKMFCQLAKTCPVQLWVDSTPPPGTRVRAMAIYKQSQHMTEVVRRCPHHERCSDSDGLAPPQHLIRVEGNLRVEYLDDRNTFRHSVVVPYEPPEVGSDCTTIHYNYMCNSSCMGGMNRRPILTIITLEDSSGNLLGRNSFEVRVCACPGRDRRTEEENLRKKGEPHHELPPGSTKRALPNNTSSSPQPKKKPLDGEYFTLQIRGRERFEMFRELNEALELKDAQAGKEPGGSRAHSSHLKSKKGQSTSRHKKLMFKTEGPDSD
In short: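 Endogenous p53 activity read in transiently transfected HepG2 from a cis-element-driven reporter transcript after 24 h exposure. RNA reverse-transcribed, PCR-amplified, fluorescently labelled and sized by capillary electrophoresis; gain or loss fitted against DMSO baseline.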

[6] = ATG_NF_kB_CIS: Attagene CIS-FACTORIAL HepG2 Assay for human Nuclear Factor Kappa B (NF-kB) (AID 2282991); settings: HepG2 Attagene cis-factorial NF-kB reporter mRNA; actives raise or lower the signal
In short: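 Endogenous transcription factor activity in HepG2 was captured via cis-regulated reporter constructs; after 24 h dosing, reporter mRNA was reverse-transcribed, amplified, fluorescently labelled and sized by capillary electrophoresis, with activity fitted bidirectionally relative to DMSO.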

[7] = BSK_3C_TissueFactor: BioMAP Diversity Plus: 3C Assay for Tissue Factor Biomarker Activity (AID 2282997); settings: BioMAP 3C HUVEC, tissue factor biomarker readout; actives raise or lower the signal
In short: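 After a 24 h chemical exposure of primary human umbilical vein endothelial cells, Tissue Factor levels were quantified by ELISA.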

[8] = BSK_3C_uPAR: BioMAP Diversity Plus: 3C Assay for Urokinase-type plasminogen activator receptor (uPAR) Biomarker Activity (AID 2282998); settings: BioMAP 3C HUVEC, uPAR biomarker ELISA; actives raise or lower the signal
In short: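 Values derive from bidirectional curve fitting relative to DMSO, which served as baseline of activity. uPAR was measured by ELISA in human umbilical vein endothelial primary cultures 24 h after compound addition.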

[9] = BSK_4H_Eotaxin3: BioMAP Diversity Plus: 4H Assay for Eotaxin 3 Biomarker Activity (AID 2283000); settings: primary human endothelial cells (HUVEC); actives raise or lower the signal;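 also: CCL26 protein level quantified by ELISA in parallel with SRB cytotoxicity check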
In short: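 Chemicals were added to human umbilical vein endothelium cultures, and Eotaxin-3 was quantified by ELISA at 24 h. Values were derived by bidirectional fitting with DMSO serving as negative control and activity baseline.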

Row | SMILES | outcome [1] | outcome [2] | outcome [3] | outcome [4] | outcome [5] | outcome [6] | outcome [7] | outcome [8] | outcome [9] | AC50 [3]
1 | Cc1ccc(S(=O)(=O)O)cc1 | inactive | inactive | inactive | inactive | inactive | – | – | – | – | –
2 | CCOC=C(C(=O)OCC)C(=O)OCC | – | inactive | inactive | inactive | inactive | inactive | – | – | – | –
3 | CN(CCO)S(=O)(=O)C(F)(F)C(F)(F)C(F)(F)C(F)(F)C(F)(F)C(F)(F)C(F)(F)C(F)(F)F | inactive | inactive | inactive | inactive | inactive | – | inactive | inactive | inactive | –
4 | C=CC(=O)OCCC(F)(F)C(F)(F)C(F)(F)C(F)(F)C(F)(F)C(F)(F)F | inactive | inactive | – | inactive | inactive | – | – | – | – | 18.6 µM (active)
